Results as given in PubChem BioAssay (EPA / NIEHS).
Active and inactive are the calls of the source. How the source made its calls: active means hit-call score of the fitted dose curve at least 0.9, where 1 is the maximum; inactive means score below 0.9.

How the values were obtained:
[1] = ATG_CRE_CIS: Attagene CIS-FACTORIAL HepG2 Assay for human cAMP Responsive Element (CRE) binding protein 3 (AID 2282926); conditions: HepG2 CRE cis-reporter, Attagene multiplexed mRNA; actives raise or lower the signal
Outline: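 Readout: fluorescently labelled reporter transcripts resolved by capillary electrophoresis after RT-PCR, taken 24 h post-dosing in transfected HepG2. Endogenous transcription factor activity drives each cis-element reporter; gain or loss of signal fitted relative to DMSO control.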

[2] = ATG_CMV_CIS: Attagene CIS-FACTORIAL HepG2 Assay for human CMV (Internal Marker) (AID 2282928); conditions: HepG2 CMV promoter reporter, transcription factor profiling; actives raise or lower the signal;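 further: endpoint acts as a background internal control marker rather than a target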
Outline: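 24 h chemical treatment, HepG2 with transient multi-reporter transfection; RNA → oligo(dT) RT → PCR → 6-FAM extension → HpaI digest → CE fluorescence. Bidirectional fit, DMSO negative control.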

[3] = ATG_DR4_LXR_CIS: Attagene CIS-FACTORIAL HepG2 Assay for human Liver X Receptor (LXR), DR4 submotif (AID 2282929); conditions: HepG2 Attagene DR4 cis-reporter, mRNA transcription; actives raise or lower the signal
Outline: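 Measures endogenous transcription factor activity via a DR4-driven reporter transcript in human HepG2 cells. Compounds incubated 24 h; mRNA quantified by RT-PCR and capillary electrophoresis, analysed as gain or loss of signal versus DMSO.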

[4] = ATG_AP_1_CIS: Attagene CIS-FACTORIAL HepG2 Assay for human Activator Protein 1 (AP-1) (AID 2282931); conditions: HepG2 Attagene cis-factorial AP-1 reporter mRNA; actives raise or lower the signal
Outline: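 Bidirectional concentration-response fitting against DMSO controls. Underlying signal: reporter mRNA from cis-promoter constructs in transiently transfected HepG2, measured after 24 h by RT-PCR and capillary electrophoresis.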

[5] = ATG_AP_2_CIS: Attagene CIS-FACTORIAL HepG2 Assay for human Activator Protein 2 (AP-2) (AID 2282932); conditions: HepG2 AP-2 cis-reporter, Attagene transcription factor profiling; actives raise or lower the signal
Outline: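 Read-out: fluorescent reporter mRNA via RT-PCR and capillary electrophoresis, 24 h post-dose in transiently transfected HepG2. Endogenous factors drive cis-promoter reporters; gain or loss of signal fitted bidirectionally against DMSO.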

[6] = ATG_BRE_CIS: Attagene CIS-FACTORIAL HepG2 Assay for human Bone Morphogenetic Protein (BMP) Response Element (BRE) (AID 2282933); conditions: HepG2 BMP response element reporter, Attagene transcription factor profiling; actives raise or lower the signal
Outline: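 HepG2 cells transiently transfected with multiplexed cis-element reporter units were dosed with chemical for 24 h. Reporter mRNA was measured by RT-PCR with fluorescent labelling, HpaI digestion and capillary electrophoresis; bidirectional fitting relative to DMSO.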

[7] = biological target: Transcription factor E2F1 (Homo sapiens) (UniProt Q01094); test: ATG_E2F_CIS: Attagene CIS-FACTORIAL HepG2 Assay for human E2F Transcription Factor 1 (AID 2282935); conditions: HepG2 Attagene cis-reporter, E2F reporter RNA transcripts; actives raise or lower the signal
Outline: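 Transient MRTU transfection of HepG2; 24 h compound exposure; RNA → oligo(dT) RT → PCR → FAM label → HpaI cut → CE fluorescence. Gain/loss of signal fit against DMSO.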

[8] = ATG_E_Box_CIS: Attagene CIS-FACTORIAL HepG2 Assay for human Enhancer Box (E-box) (AID 2282936); conditions: HepG2 E-box cis-reporter transcription, actives raise or lower the signal
Outline: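 Transiently transfected HepG2, endogenous TF-driven reporters, 24 h dosing. Readout: RT-PCR plus capillary electrophoresis of fluorescent reporter fragments. Gain or loss of signal fitted bidirectionally against DMSO baseline.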

[9] = ATG_M_61_CIS: Attagene CIS-FACTORIAL HepG2 Assay for M61 Transcription Factor (Internal Marker) (AID 2282937); conditions: HepG2 Attagene CIS-FACTORIAL M61 internal marker reporter; actives raise or lower the signal
Outline: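 Fluorescence from labelled cDNA fragments, separated by capillary electrophoresis, quantifies reporter induction. HepG2 cells bearing transiently transfected cis-promoter MRTUs were incubated with test chemical for 24 h; DMSO defined baseline for gain/loss fitting.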

[10] = ATG_EGR_CIS: Attagene CIS-FACTORIAL HepG2 Assay for human Early Growth Response 1 (EGR1) (AID 2282938); conditions: HepG2 Attagene CIS-FACTORIAL EGR reporter mRNA; actives raise or lower the signal
Outline: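 Cell-based multiplex transcription assay: HepG2 carrying transfected cis-element reporter units, 24 h chemical treatment. Fluorescence from capillary electrophoresis of RT-PCR products gives mRNA levels; fitting is bidirectional relative to DMSO.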

[11] = ATG_M_19_CIS: Attagene CIS-FACTORIAL HepG2 Assay for M19 Transcription Factor (Internal Marker) (AID 2282939); conditions: HepG2 Attagene CIS-FACTORIAL M19 internal marker reporter; actives raise or lower the signal
Outline: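 HepG2 cells transiently transfected with cis-regulated multiple reporter transcription units were dosed for 24 h; reporter mRNA was quantified by RT-PCR, 6-FAM primer-extension labelling, HpaI digestion and capillary electrophoresis, with bidirectional fitting against DMSO baseline.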

[12] = ATG_ERE_CIS: Attagene CIS-FACTORIAL HepG2 Assay for Estrogen Response Element (ERE) (AID 2282940); conditions: HepG2 ERE cis-reporter, Attagene RNA transcript; actives raise or lower the signal
Outline: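 HepG2 cells transiently transfected with cis-promoter-driven multiplexed reporter transcription units report endogenous TF activity. After 24 h compound exposure, reporter mRNA is quantified by RT-PCR with capillary electrophoresis fluorescence; bidirectional fitting versus DMSO baseline.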

[13] = biological target: Hepatocyte nuclear factor 3-beta (Homo sapiens) (UniProt Q9Y261); test: ATG_FoxA2_CIS: Attagene CIS-FACTORIAL HepG2 Assay for human Forkhead box A2 (FOXA2) (AID 2282942); conditions: HepG2 cis-reporter transcription factor activity, 24 h; actives raise or lower the signal
Outline: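 In transiently transfected human HepG2 cells, promoter-driven reporter mRNA levels after 24 h chemical exposure are determined via RT-PCR with capillary electrophoresis. DMSO serves as baseline for bidirectional fitting.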

[14] = ATG_FoxO_CIS: Attagene CIS-FACTORIAL HepG2 Assay for human Forkhead box O (FoxO) (AID 2282943); conditions: HepG2 Attagene cis-reporter, FoxO element, mRNA; actives raise or lower the signal
Outline: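 Read-out: fluorescence of 6-FAM-labelled reporter cDNA fragments resolved by capillary electrophoresis. Transiently transfected HepG2 cells were dosed for 24 h; activity fitted in both directions relative to DMSO controls.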

[15] = ATG_GATA_CIS: Attagene CIS-FACTORIAL HepG2 Assay for human GATA Binding Protein (AID 2282944); conditions: HepG2 GATA cis-element reporter, Attagene multiplex mRNA; actives raise or lower the signal
Outline: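 HepG2 cells transiently transfected with multiplexed cis-element reporter units reflecting endogenous transcription factor activity; reporter mRNA measured after 24 h dosing by RT-PCR, 6-FAM labeling, HpaI digestion and capillary electrophoresis. Bidirectional fitting versus DMSO baseline.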

[16] = ATG_GLI_CIS: Attagene CIS-FACTORIAL HepG2 Assay for human Zinc Finger Protein GLI1 (AID 2282945); conditions: HepG2, Attagene cis-factorial reporter mRNA, GLI element; actives raise or lower the signal
Outline: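 Transiently transfected HepG2 cells report endogenous transcription factor activity via cis-element-driven reporter units. After 24 h compound exposure, reporter mRNA was measured by RT-PCR with capillary electrophoresis; bidirectional fitting against DMSO baseline.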

[17] = biological target: Aryl hydrocarbon receptor (Homo sapiens) (UniProt P35869); test: ATG_Ahr_CIS: Attagene CIS-FACTORIAL HepG2 Assay for human Aryl Hydrocarbon Receptor (Ahr) (AID 2282930); conditions: HepG2 AhR cis-factorial reporter transcription; actives raise or lower the signal
Outline: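 Read-out: reporter mRNA quantified by RT-PCR with fluorescent primer extension and capillary electrophoresis. Human HepG2 liver cells carried transfected cis-promoter reporter units and were exposed to chemical for 24 h; gain or loss fitted relative to DMSO.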

[18] = ATG_Ets_CIS: Attagene CIS-FACTORIAL HepG2 Assay for human Erythroblast Transformation Specific (ETS) (AID 2282941); conditions: HepG2 ETS cis-reporter transcription, actives raise or lower the signal
Outline: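 Cis-regulated reporter mRNA induction in HepG2 (transient transfection), 24 h exposure, RT-PCR plus capillary electrophoresis detection; DMSO serves as negative control and baseline.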

[19] = biological target: Retinoic acid receptor alpha (Homo sapiens) (UniProt P10276); test: ATG_DR5_RAR_CIS: Attagene CIS-FACTORIAL HepG2 Assay for human Retinoic Acid Receptor Alpha (RARE), DR5 submotif (AID 2282934); conditions: HepG2 Attagene cis-factorial RARE DR5 reporter, mRNA; actives raise or lower the signal
Outline: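 Read-out: DR5-driven reporter transcript measured by RT-PCR, 6-FAM primer extension, HpaI digest and capillary electrophoresis. Human HepG2 liver cells carry transiently transfected cis-element reporter constructs; dosing lasts 24 h. Gain or loss of signal fitted against DMSO baseline.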

Measured: AC50

Chain of Retinoic acid receptor alpha (Homo sapiens) (P10276 whole entry, looked up): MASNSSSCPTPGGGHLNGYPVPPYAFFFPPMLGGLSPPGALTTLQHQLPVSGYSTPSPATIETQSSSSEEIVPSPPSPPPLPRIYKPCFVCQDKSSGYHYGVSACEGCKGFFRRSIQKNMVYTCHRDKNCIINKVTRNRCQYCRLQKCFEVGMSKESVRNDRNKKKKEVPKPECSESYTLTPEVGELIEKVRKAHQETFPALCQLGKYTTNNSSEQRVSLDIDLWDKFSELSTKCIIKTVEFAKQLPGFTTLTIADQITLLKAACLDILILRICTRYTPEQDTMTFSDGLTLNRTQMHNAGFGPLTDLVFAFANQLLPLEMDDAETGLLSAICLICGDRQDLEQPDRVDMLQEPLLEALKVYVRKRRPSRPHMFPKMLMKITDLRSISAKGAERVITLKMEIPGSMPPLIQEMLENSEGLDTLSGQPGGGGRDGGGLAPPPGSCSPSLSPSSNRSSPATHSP
Chain of Transcription factor E2F1 (Homo sapiens) (Q01094 whole entry, looked up): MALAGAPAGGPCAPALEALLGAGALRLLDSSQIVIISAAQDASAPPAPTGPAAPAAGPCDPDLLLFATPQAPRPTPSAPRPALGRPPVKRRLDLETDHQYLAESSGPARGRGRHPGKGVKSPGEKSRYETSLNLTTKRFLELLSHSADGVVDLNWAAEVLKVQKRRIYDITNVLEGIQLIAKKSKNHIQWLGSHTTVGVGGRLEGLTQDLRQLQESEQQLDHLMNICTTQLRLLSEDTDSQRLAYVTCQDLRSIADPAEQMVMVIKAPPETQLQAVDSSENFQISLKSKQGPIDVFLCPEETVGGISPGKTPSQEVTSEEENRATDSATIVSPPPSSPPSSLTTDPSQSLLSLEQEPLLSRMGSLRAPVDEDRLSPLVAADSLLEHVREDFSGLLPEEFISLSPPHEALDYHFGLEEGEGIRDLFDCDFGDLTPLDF
Chain of Hepatocyte nuclear factor 3-beta (Homo sapiens) (Q9Y261 whole entry, looked up): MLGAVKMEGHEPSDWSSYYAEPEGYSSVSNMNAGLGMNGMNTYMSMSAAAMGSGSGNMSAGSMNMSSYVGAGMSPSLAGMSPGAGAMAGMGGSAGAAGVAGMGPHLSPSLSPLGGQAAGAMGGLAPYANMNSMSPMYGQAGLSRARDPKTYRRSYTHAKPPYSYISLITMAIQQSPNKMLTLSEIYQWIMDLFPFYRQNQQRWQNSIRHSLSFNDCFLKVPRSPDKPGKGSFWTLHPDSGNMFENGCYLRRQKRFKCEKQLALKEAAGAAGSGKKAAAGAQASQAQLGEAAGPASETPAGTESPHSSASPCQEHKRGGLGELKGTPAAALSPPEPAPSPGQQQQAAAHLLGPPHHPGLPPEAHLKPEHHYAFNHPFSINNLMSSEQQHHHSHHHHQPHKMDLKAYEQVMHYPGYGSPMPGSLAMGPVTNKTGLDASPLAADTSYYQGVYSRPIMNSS
Chain of Aryl hydrocarbon receptor (Homo sapiens) (P35869 whole entry, looked up): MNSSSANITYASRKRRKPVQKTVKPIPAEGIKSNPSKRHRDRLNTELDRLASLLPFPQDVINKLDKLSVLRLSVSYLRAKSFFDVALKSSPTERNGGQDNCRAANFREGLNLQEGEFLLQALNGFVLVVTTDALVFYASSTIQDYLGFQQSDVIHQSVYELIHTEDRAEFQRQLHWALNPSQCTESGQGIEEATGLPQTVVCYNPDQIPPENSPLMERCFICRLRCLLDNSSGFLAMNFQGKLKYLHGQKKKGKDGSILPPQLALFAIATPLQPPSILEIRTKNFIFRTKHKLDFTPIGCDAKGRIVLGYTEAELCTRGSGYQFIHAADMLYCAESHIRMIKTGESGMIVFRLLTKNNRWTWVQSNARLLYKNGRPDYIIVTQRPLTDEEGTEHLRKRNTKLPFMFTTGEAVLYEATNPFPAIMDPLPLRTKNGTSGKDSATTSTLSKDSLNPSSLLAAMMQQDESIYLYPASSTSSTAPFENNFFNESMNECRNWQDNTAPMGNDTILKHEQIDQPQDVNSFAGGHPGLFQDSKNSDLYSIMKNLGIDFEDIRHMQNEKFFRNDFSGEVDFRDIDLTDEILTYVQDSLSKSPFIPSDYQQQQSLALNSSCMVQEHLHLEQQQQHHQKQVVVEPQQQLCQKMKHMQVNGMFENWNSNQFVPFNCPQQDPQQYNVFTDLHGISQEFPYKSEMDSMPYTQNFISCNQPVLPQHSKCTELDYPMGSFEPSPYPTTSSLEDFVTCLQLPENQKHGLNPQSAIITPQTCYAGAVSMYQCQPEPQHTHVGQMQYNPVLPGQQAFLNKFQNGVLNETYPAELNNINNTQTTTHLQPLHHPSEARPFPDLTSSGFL

CC(=O)OCC(=O)[C@@]12N=C(C)O[C@@H]1C[C@H]1[C@@H]3CCC4=CC(=O)C=C[C@]4(C)[C@H]3[C@@H](O)C[C@@]12C
active: [12] 34.2 µM
not listed: [17] | [18] | [19]
inactive: all other assays above

CCCCCCOc1cc(C)c(O)c(C)c1C
not listed: [9] | [19]
inactive: all other assays above

O=P(O)(O)Oc1ccccc1
not listed: [8] | [9] | [16]
inactive: all other assays above

Cc1ccc(N)c([N+](=O)[O-])c1
not listed: [15]
inactive: all other assays above

CCCCCCCCO[C@@H]1O[C@H](CO)[C@@H](O)[C@H](O)[C@H]1O
not listed: [5]
inactive: all other assays above

O=C1CCCCCN1SSN1CCCCCC1=O
active: [1] 147 µM | [8] 182 µM | [10] 162 µM
not listed: [15] | [16] | [17] | [18]
inactive: all other assays above

ON(Cc1ccccc1)Cc1ccccc1
not listed: [19]
inactive: all other assays above

COC=O
not listed: [2] | [8]
inactive: all other assays above

CC1(C)[C@H]2CC[C@]1(C)C(=O)C2
not listed: [9] | [16]
inactive: all other assays above

CCCCCCCCCCCCCCCC[N+](C)(C)CC
active: [2] 8.84 µM | [3] 9.13 µM | [4] 16.3 µM | [5] 12.6 µM | [7] 5.48 µM | [8] 13.5 µM
not listed: [13] | [19]
inactive: all other assays above
